PAFAH1B3 FP inh: inhibitors of human PAFAH1B3; AID 492972; inhibition, % at 3.39 µM; 340,000 tested, 0.28% active; Q15102; recombinant PAFAH1B3, FP-rhodamine probe, fluorescence polarization;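 active means inhibition above the screen-wide average of all tested compounds plus 3 SD, cut at about 25% in these data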;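 further: 0% = enzyme with DMSO only and 100% = wells lacking PAFAH1B3 protein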
PAFAH2 FP inh: inhibitors of human PAFAH2. Q99487. recombinant PAFAH2, FP-rhodamine activity probe, fluorescence polarization. inhibition, % at 3.39 µM. 340,000 tested, 0.99% active;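 active means inhibition above the mean over all tested compounds plus 3 SD, cut at about 30% in these data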;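 further: inhibitors block probe labeling of enzyme so polarization drops; 0% = enzyme with DMSO and 100% = wells lacking PAFAH2 protein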
LYPLA2 inh: counter-screen for PME1 inhibitors: inhibitors of human LYPLA2; O95372; recombinant LYPLA2, FP-Rh probe fluorescence polarization; inhibition, % at 5.9 µM; 320,000 tested, 0.38% active; AID 2177;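 active means inhibition above the screen-wide mean plus 3 SD, limit set per campaign, cut at about 26% in these data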;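 further: 0% = LYPLA2 with DMSO and 100% = wells lacking LYPLA2 enzyme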
Target sequence (O95372 whole entry, looked up): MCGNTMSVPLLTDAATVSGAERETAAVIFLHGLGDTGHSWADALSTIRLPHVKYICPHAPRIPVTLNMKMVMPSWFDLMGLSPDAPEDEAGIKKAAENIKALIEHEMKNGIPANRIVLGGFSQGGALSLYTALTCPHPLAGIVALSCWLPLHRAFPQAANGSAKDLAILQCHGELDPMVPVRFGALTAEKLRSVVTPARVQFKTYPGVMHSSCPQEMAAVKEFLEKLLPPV
LYPLA1 inh: counter-screen for PME1 inhibitors: inhibitors of human LYPLA1 | O75608 | recombinant LYPLA1, FP-Rh probe fluorescence polarization | inhibition, % at 5.9 µM | 320,000 tested, 0.16% active | AID 2174;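 active means inhibition above the mean of all tested compounds plus 3 SD, set per campaign, cut at about 14% in these data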;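 further: inhibitors block serine hydrolase probe labeling of LYPLA1 so polarization falls; 0% = enzyme with DMSO and 100% = wells lacking LYPLA1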
PAFAH1B2 FP inh: inhibitors of human PAFAH1B2; recombinant PAFAH1B2, FP-rhodamine activity probe, fluorescence polarization; inhibition, % at 3.39 µM; 340,000 tested, 1.2% active; AID 492953;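 active means inhibition above the mean of all tested compounds plus 3 SD, cut at about 24% in these data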;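 further: 0% = enzyme with DMSO and 100% = wells lacking PAFAH1B2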
pPAFAH FP inh: pPAFAH (human) enzyme inhibition; 330,000 tested, 1.5% active; recombinant pPAFAH, FP-rhodamine probe fluorescence polarization; AID 463082; inhibition, % at 3.39 µM;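 active means inhibition above the mean inhibition across the screen plus 3 SD, cut at about 25% in these data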;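 further: inhibitors block binding of the rhodamine activity-based probe so polarization drops; 0% = enzyme with DMSO and 100% = wells lacking pPAFAH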
Target sequence (Q13093 whole entry, looked up): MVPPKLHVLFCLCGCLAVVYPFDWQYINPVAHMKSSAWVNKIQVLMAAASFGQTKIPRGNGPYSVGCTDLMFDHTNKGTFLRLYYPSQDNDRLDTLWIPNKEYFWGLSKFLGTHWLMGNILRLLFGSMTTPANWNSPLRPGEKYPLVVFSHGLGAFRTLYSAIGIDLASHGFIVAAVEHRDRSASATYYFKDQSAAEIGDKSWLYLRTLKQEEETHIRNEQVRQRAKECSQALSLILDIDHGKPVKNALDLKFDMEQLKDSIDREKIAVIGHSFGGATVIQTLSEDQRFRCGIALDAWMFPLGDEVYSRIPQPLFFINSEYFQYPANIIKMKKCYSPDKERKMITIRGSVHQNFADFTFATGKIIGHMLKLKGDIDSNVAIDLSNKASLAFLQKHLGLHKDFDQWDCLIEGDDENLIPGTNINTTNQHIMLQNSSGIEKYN
LYPLA2 confirm: counter-screen for PME1 inhibitors: confirmation of human LYPLA2 inhibitors; inhibition, % at 5.9 µM; shares compounds with LYPLA2 inh; recombinant LYPLA2, FP-Rh probe fluorescence polarization; 1,100 tested, 72% active;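 active means mean inhibition across replicates above the hit cutoff set in the primary screen, cut at about 26% in these data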;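 further: blocked labeling of the enzyme by serine hydrolase FP-Rh probe lowers polarization; 0% = enzyme with DMSO and 100% = wells lacking LYPLA2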
LYPLA2 ABPP: blocks human acyl-protein thioesterase 2 in gel ABPP; shares compounds with LYPLA2 inh; rhLYPLA2 in mouse brain proteome, gel ABPP FP-Rh; inhibition, % at 20 µM; 150 tested, 30% active; AID 652029;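 active means inhibition of LYPLA2 enzyme probe labeling above about 50%, limit read from the data; inactive means inhibition below that limit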;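 further: loss of FP-Rh probe labeling of the LYPLA2 gel band measured as band density; 0% = DMSO only control band and 100% = blank gel background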
Numbers without * were called inactive; . = no result given. This is a sample that favours compounds with a hit; in the whole collection about 2.9% have one here.

SMILES	PAFAH1B3 FP inh	PAFAH2 FP inh	LYPLA2 inh	LYPLA1 inh	PAFAH1B2 FP inh	pPAFAH FP inh	LYPLA2 confirm	others
Cc1cc2ccccc2c(=O)[nH]1	3.1	4.0	-0.3	-0.2	-1.0	4.7	.
Cc1cc(F)ccc1NCc1cc2c(cc1[N+](=O)[O-])OCO2	5.3	8.2	26.9*	3.4	4.1	16.6	7.8
O=C(c1ccc(CNc2c(N3CCCC3)c(=O)c2=O)cc1)N1CC=C(c2ccccc2)CC1	-2.5	7.9	47.0*	11.9	9.0	8.9	52.5*	LYPLA2 ABPP=21.0
COc1ccc([N+](=O)[O-])cc1NC(=O)C(C)N(C)Cc1ccc(Br)cc1 (stereo unspecified)	7.6	-5.8	15.1	0.4	5.0	6.3	.
CCOCC(=O)OCC(=O)NC12CC3CC(CC(C3)C1)C2	1.8	0.8	3.0	-1.0	-1.5	-2.0	.
Cc1nc2ccccc2n2c(O)c(CC(=O)O)cc12	12.9	25.8	26.6*	12.2	18.2	26.7*	9.6
Cc1ccc(C)c(Nc2c([N+](=O)[O-])cc(C(=O)N3CC(=O)Nc4ccccc43)cc2[N+](=O)[O-])c1	12.5	7.1	6.4	1.2	7.3	0.2	.
O=C(NCCc1ccc2c(c1)OCCO2)c1cc(S(=O)(=O)N2CCCC2)ccc1Cl	6.2	-0.9	.	.	-4.8	.	.
CN(C(=O)c1ccc(NC(=O)Cc2ccc(NC(=O)C3CCCN(C(=O)C4CC4)C3)cc2)cc1)C1CC1 (stereo unspecified)	1.6	0.6	59.9*	2.6	-2.2	-5.0	61.0*	LYPLA2 ABPP=45.0
COc1cc(/C=N/NC(=O)/C(=C\c2ccc([N+](=O)[O-])cc2)NC(=O)c2ccccc2)cc(OC)c1O	17.3	2.5	38.8*	-1.6	1.4	12.9	41.8*
CC(C)(C)NC(=O)C(c1ccsc1)N(CCc1ccccc1)C(=O)Cn1nnc2ccccc21 (stereo unspecified)	2.0	11.6	-1.6	-0.9	5.6	0.7	.
O=C(NCC1CCN(c2ccc(S(=O)(=O)N3CCOCC3)cc2)CC1)c1ccc(Cl)cc1	10.6	-6.2	80.7*	1.2	7.0	-0.1	75.8*	LYPLA2 ABPP=59.0*
CC(C)(C)c1ccc(C(=O)N2CCC(C(=O)NCc3ccncc3)CC2)cc1	0.1	-2.2	33.6*	-0.6	3.7	-5.4	40.7*
O=c1[nH]c(CN2CCN(C/C=C/c3ccccc3)CC2)nc2ccccc12	6.1	-9.8	0.7	3.4	-0.2	1.9	.
Cn1c(-c2ccccc2)cnc1NCc1cc2c(cc1[N+](=O)[O-])OCO2	5.4	-1.6	29.2*	-1.0	-0.3	5.8	40.9*
NNC(=O)c1oc2nc(-c3ccccc3)cc(-c3ccccc3)c2c1N	15.8	6.0	32.2*	-0.9	5.4	5.9	8.5
Cc1cccc(Nc2c([N+](=O)[O-])cc(C(=O)N3CC(=O)Nc4ccccc43)cc2[N+](=O)[O-])c1	-3.5	9.5	32.1*	-3.5	2.8	4.3	38.1*
Cc1cccc(C)c1NC(=O)COC(=O)Cc1ccsc1	-1.6	-6.8	1.7	-0.9	3.4	23.2	.
N#Cc1nc(-c2ccco2)oc1N1CCN(c2ccccc2)CC1	6.0	3.2	26.3*	5.9	9.6	3.9	17.2
COc1ccc(NC2=NCCC(=O)N2Cc2cccs2)cc1	1.5	7.9	26.6*	1.9	0.6	-2.1	20.5
CN1CCN(CCCNC(=O)c2ccc3c(=O)n(CCc4ccccc4)c(=O)[nH]c3c2)CC1	0.3	-2.1	29.3*	-4.4	6.5	2.7	1.4
O=C(c1ccc(COc2ccccc2Br)cc1)N1CCCCCC1	-6.8	4.2	1.3	2.0	2.2	10.7	.
COc1ccc(N2CCN(C(=O)c3ccc(CNS(=O)(=O)c4cccc(OC)c4)cc3)CC2)cc1	5.3	-1.4	31.2*	0.0	-1.2	4.8	16.1
Cc1cccc(CC2SC(N3CCN(c4ccccc4)CC3)=NC2=O)c1 (stereo unspecified)	6.1	1.6	4.4	3.6	7.5	-1.5	.
CC(C)(C)c1ccc(C(=O)N2CCC(NC(=O)c3ccccc3)CC2)cc1	6.7	12.4	38.6*	-2.0	1.7	-3.0	37.2*
SMILES	PAFAH1B3 FP inh	PAFAH2 FP inh	LYPLA2 inh	LYPLA1 inh	PAFAH1B2 FP inh	pPAFAH FP inh	LYPLA2 confirm	others
O=C(O)c1ccccc1N=Cc1c(O)n(-c2nccs2)c(=O)c2ccccc12	2.4	17.0	-1.2	-4.3	6.7	0.2	.
CCN1C(=O)CC(C(=O)Nc2ccc(F)cc2)SC1=Nc1cccc(OC)c1 (stereo unspecified)	-5.9	-4.0	29.0*	2.2	3.4	4.3	7.7
Cc1ccc(NC(=O)c2cc(=O)c3ccccc3o2)cc1	1.3	3.1	2.5	4.4	5.3	2.1	.
CCOC(=O)c1c(NC(=O)CN2C(=O)NC(C)(c3ccc(Cl)cc3)C2=O)sc(C(=O)NC)c1C (stereo unspecified)	2.8	-7.3	41.4*	5.2	-2.3	1.4	34.2*
O=C(N/N=C\c1ccccn1)c1cccc(C(=O)N/N=C\c2ccccn2)n1	52.9*	-42.6	27.9*	-2.2	41.7*	7.0	28.9*
N#CC1c2ccccc2C=CN1C(=O)c1ccccc1 (stereo unspecified)	-3.5	3.4	7.5	-0.2	0.3	-4.6	.
CC1CCN(C(=O)C2CC(c3ccc(F)cc3)=NO2)CC1 (stereo unspecified)	-6.3	0.3	9.7	3.5	-1.8	6.6	.
Cc1nn(CC(=O)NCc2cccnc2)c(C)c1[N+](=O)[O-]	5.8	-4.4	9.3	3.4	-2.2	5.1	.
CC(=O)c1ccc(S(=O)(=O)N2CCN(c3ccccc3F)CC2)cc1	5.3	-2.8	8.2	-2.2	1.4	3.0	.
CC(=O)c1ccc(N2CCN(C(=O)CCCn3c(=S)[nH]c4cc5c(cc4c3=O)OCO5)CC2)cc1	-1.7	10.6	52.5*	11.4	2.6	0.9	50.9*	LYPLA2 ABPP=13.0
Cc1nc2ccccc2n1CCC(=O)O	8.2	0.0	3.9	0.8	0.1	-1.1	.
Nc1nc(N2CCN(C/C=C/c3ccccc3)CC2)nc2ccccc12	2.6	4.4	42.2*	6.1	0.6	1.2	39.0*
Cn1c(C(=O)N2CCN(c3cccc(C(F)(F)F)c3)CC2)cc2sccc21	7.2	4.9	26.9*	3.4	-0.3	-1.0	24.4
CCc1ccccc1NC(=O)CN1CCN(C(=O)C(C)NC(=O)c2ccc(Cl)cc2)CC1 (stereo unspecified)	-1.3	1.1	.	.	5.6	.	.
COc1ccc(N2CCN(C(=O)COc3ccc(S(=O)(=O)N4CCOCC4)cc3C)CC2)cc1	8.2	4.5	28.2*	6.0	7.9	3.5	30.5*
